Experimental data reported in PubChem BioAssay.
“And” between values parts separate entries of the source, which are not always exact repeats. Identical values can stand only once. Results filed as inconclusive are left out. The source made the active and inactive calls.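 How the source made its calls, unless noted: active means normalized viability below 100% at a tested concentration; inactive means the rest.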

Assays:
[1] = viability loss in pontine glioma line – cell-based, SU-DIPG-XXV, MIPE5.0, CellTiter-Glo, qHTS, dose response (AID 1347065; cut-off not given, nearly all actives have AC50 up to about 26 µM;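 further: cells exposed to compound for 48 hours before ATP readout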); settings: CellTiter-Glo ATP luminescence
[2] = JHH-DIPG-1 glioma cell viability, MIPE5.0 library, CellTiter-Glo luminescence, qHTS (AID 1347067; cut-off not given, nearly all actives have AC50 up to about 26 µM;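 further: cells exposed to compound for 48 hours before readout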); settings: JHH-DIPG-1 glioma viability, CellTiter-Glo ATP luminescence
[3] = SU-DIPG-XXV glioma cell viability, MIPE5.0 library, qHTS (AID 1347068; cut-off not given, nearly all actives have IC50 up to about 30 µM)
[4] = sensitizers of A549 cells to miR-34 induction, primary screen, imaging, A549 dox-inducible miR-34, nuclei and caspase counts (AID 1347080;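 active means compounds whose cell count with miR-34 switched on is under 0.7 times the count with it off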); settings: A549 miR-34 inducible, Hoechst nuclei count, 48 h
[5] = phospholipid biosynthesis inhibitors in animal cells, primary screen, cell-based, LOPAC library, screen 4 (AID 1347384; call rule not given here); settings: phospholipid biosynthesis inhibition screen, at 10 µM
[6] = target: NAD(+) hydrolase SARM1 (Homo sapiens) (UniProt Q6SZW1); assay: SARM1 TIR NADase inhibitors, cell lysate, NAD-Glo luminescence (AID 1508614;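 active means compound whose remaining NAD level is above about 45 nM, limit read from the data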); settings: SAM-TIR HEK293T lysate NADase, at 1 µM, stronger effect = higher value
[7] = target: Mitogen-activated protein kinase 7 (Homo sapiens) (UniProt Q13164); assay: ERK5 transactivation activators in reporter cells, primary screen, cell-based, HTS (AID 1508626;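 active means luciferase signal above three times the same-plate solvent-only control wells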;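 further: luciferase driven by Gal4-ERK5 fusion binding five Gal4 sites before minimal TATA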); settings: HeLa Gal4-ERK5 transactivation, 18 h, at 5 µM, stronger effect = higher value
[8] = viability rescue of complex I mutant cybrids, primary screen, cell-based, galactose medium, ATP luminescence (AID 1645843;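 active means z-score of at least 1.8 in each of two replicates, scored against plate mean and spread of sample wells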;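 further: positive z means more ATP and so rescue of galactose-driven cybrid death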); settings: complex I mutant cybrid cells, 72 h, stronger effect = higher value
[9] = LFS_MB_P medulloblastoma growth inhibition, cell-based, chromothripsis tumors, cisplatin or BGB combos (AID 1671449; in the data active means inhibition above about 80%;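 further: cells exposed for 96 hours; 0% = vehicle DMSO and 100% = killing by high DMSO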); settings: LFS_MB_P medulloblastoma cells
[10] = HDN33 neuroblastoma growth inhibition, cell-based, chromothripsis tumors, cisplatin or BGB combos (AID 1671450; in the data active means inhibition above about 80%;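 further: cells exposed to compound for four days; 0% = vehicle DMSO and 100% = cell killing by high DMSO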); settings: HDN33 neuroblastoma cells, stronger effect = higher value
[11] = ICB984 medulloblastoma cell growth inhibition, synergistic combos for chromothripsis tumors, cisplatin or BGB combos (AID 1671451; call rule not given here;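 further: cells exposed for 96 hours before readout; 0% = vehicle DMSO and 100% = killing by high DMSO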); settings: ICB984 medulloblastoma cells, drug combinations, stronger effect = higher value
[12] = LFS_MB_1R medulloblastoma cell growth inhibition, synergistic combos for chromothripsis tumors, cisplatin or BGB combos (AID 1671452; in the data active means inhibition above about 80%;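 further: cells exposed for 96 hours before readout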); settings: LFS_MB_1R medulloblastoma cells, stronger effect = higher value
[13] = HTB85 osteosarcoma cell growth inhibition, synergistic combos for chromothripsis tumors, BGB or cisplatin IC20 combos (AID 1671453; in the data active means inhibition above about 80%;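 further: cells exposed for 96 hours before readout; 0% = vehicle DMSO and 100% = high DMSO killing control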); settings: HTB85 osteosarcoma cells, drug combinations, stronger effect = higher value
[14] = CRL2098 osteosarcoma cell growth inhibition, synergistic combos for chromothripsis tumors, BGB or cisplatin IC20 combos (AID 1671454; in the data active means inhibition above about 80%;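 further: cells exposed for 96 h before readout; 0% = vehicle DMSO and 100% = killing by high DMSO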); settings: CRL2098 osteosarcoma cells, drug combinations, stronger effect = higher value
[15] = HD-MB03 medulloblastoma cell growth inhibition, synergistic combos for chromothripsis tumors, BGB or cisplatin IC20 combos (AID 1671455; in the data active means inhibition above about 83%;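 further: 0% = vehicle DMSO and 100% = high DMSO as cytotoxic control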); settings: HD-MB03 medulloblastoma cells, stronger effect = higher value
[16] = modifiers of HSF1 nuclear foci, imaging, Selleck Cancer Library (AID 1347162; in the data active means plate-normalised HSF1 focus index below about 0.46); settings: human cells, at 10 µM; SSMD: measured here: HSF1 foci SSMD mean; cell count: measured here: cell number; plate-normalised HSF1 focus index: stronger effect = lower value
[17] = survival rescue of mitochondrial mutant cells in low glucose, primary screen, MELAS cybrids, Rieske KO mouse fibroblasts, CellTiter-Glo (AID 1508586;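 active means mean z-score across replicates of 1.96 or higher in either the MELAS or the Rieske mutant cell line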;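 further: z relative to plate mean and SD of compound and empty wells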)
[18] = ovarian cancer cell viability with rucaparib, profiling panel, oncology-focused library, rucaparib conditional (AID 1508598); settings: patient-derived ovarian cancer cells, CellTiter-Glo viability, 144 h, stronger effect = lower value
[19] = stronger effect = lower value, cell number ratio, induced over uninduced
[20] = measured here: relative caspase fold change +Dox/-Dox
[21] = measured here: total cells with miR-34 induction, stronger effect = lower value
[22] = measured here: total cells without miR-34 induction
[23] = measured here: combination with BGB IC40, at 0.05 µM

NAD(+) hydrolase SARM1 (Homo sapiens), sequence (Q6SZW1 whole entry, looked up, the tested form may be a part): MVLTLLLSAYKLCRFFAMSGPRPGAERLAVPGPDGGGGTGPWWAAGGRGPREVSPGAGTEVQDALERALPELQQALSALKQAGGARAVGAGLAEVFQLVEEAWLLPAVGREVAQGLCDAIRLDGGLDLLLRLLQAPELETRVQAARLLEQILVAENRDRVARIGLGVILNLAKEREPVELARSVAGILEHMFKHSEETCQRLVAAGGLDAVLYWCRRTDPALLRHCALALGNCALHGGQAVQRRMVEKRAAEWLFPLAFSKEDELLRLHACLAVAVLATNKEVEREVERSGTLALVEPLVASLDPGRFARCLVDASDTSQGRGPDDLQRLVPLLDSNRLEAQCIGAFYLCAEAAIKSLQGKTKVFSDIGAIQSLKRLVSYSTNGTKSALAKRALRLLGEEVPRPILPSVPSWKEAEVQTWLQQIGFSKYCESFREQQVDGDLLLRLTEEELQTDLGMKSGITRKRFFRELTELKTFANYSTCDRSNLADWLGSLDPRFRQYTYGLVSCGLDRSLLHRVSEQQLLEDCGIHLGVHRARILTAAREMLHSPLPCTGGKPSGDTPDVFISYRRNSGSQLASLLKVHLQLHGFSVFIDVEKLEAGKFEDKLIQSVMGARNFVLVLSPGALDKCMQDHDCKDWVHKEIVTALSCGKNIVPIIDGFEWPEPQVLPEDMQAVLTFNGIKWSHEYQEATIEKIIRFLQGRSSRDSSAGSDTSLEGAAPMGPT
Mitogen-activated protein kinase 7 (Homo sapiens), sequence (Q13164 whole entry, looked up, the tested form may be a part): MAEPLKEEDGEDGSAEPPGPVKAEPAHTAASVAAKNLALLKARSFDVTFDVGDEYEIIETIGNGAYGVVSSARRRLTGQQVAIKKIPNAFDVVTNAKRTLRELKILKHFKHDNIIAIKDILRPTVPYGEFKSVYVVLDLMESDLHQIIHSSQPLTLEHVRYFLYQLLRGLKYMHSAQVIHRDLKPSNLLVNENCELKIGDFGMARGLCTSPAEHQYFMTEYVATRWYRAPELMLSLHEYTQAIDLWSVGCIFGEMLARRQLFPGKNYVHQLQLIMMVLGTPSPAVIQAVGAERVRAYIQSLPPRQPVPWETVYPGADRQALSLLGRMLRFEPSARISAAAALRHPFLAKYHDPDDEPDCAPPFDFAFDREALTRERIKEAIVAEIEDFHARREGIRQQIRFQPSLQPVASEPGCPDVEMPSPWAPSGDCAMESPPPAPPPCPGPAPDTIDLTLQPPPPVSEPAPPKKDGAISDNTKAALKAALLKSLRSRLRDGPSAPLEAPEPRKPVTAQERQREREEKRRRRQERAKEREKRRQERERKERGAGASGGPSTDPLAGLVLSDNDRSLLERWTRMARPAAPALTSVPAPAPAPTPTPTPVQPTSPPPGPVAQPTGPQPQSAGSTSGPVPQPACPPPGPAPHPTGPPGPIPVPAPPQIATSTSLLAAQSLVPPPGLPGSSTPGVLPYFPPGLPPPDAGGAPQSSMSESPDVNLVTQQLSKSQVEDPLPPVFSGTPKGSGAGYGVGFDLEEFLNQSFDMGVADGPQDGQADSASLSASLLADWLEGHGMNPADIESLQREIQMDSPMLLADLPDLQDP

SMILES: O=NN(CCCl)C(=O)NCCCl
- outcome [1]: inactive
- outcome [2]: inactive
- outcome [3]: inactive
- fold change [4, 19]: 0.948 (inactive) and 0.902 (inactive)
- fold change [4, 20]: 1.47 and 4.57
- cell count [4, 21]: 8130 and 9540
- cell count [4, 22]: 8570 and 10600
- outcome [5]: inactive
- remaining NAD [6]: 10 nM (inactive)
- luciferase signal [7]: 204 AU (inactive)
- z-score [8]: -0.84 (inactive)
- inhibition ([9]; at 0.5 µM, stronger effect = higher value): -2.88% (inactive)
- inhibition ([9]; measured here: combination with BGB IC20, at 0.005 µM): -4.26%
- inhibition ([9]; measured here: combination with BGB IC40, at 0.005 µM): -31.6%
- inhibition [9, 23]: -3.31%
- inhibition ([9]; measured here: combination with cisplatin, at 0.5 µM, stronger effect = higher value): 2.24%
- inhibition ([9]; measured here: combination with cisplatin, at 5 µM, stronger effect = higher value): -36.8%
- inhibition ([10]; BGB combo, at 5 µM): -14.5%
- inhibition ([10]; at 0.5 µM): 6.29% (inactive)
- inhibition ([10]; cisplatin combo, at 5 µM): -3.04%
- inhibition ([10]; measured here: with BGB IC20 combination, at 0.5 µM): 11.2%
- inhibition ([10]; measured here: with cisplatin IC20 combination, at 0.5 µM): -4.17%
- inhibition ([10]; single agent, at 5 µM): -8.15%
- inhibition ([11]; BGB IC20 combo, at 0.005 µM): 5.44%
- inhibition ([11]; BGB IC40 combo, at 0.005 µM): -42.6%
- inhibition ([11]; BGB IC40 combo, at 0.05 µM): -39%
- inhibition ([11]; at 0.5 µM): -40.7% (inactive)
- inhibition ([11]; cisplatin combo, at 0.05 µM): -44.5%
- inhibition ([11]; cisplatin combo, at 0.5 µM): -65.9%
- inhibition ([11]; cisplatin combo, at 5 µM): -35.2%
- inhibition ([11]; measured here: 5 uM single agent, at 5 µM): -15.7%
- inhibition ([12]; at 0.5 µM): -12.2% (inactive)
- inhibition [12, 23]: -13.6%
- inhibition ([12]; measured here: combination with cisplatin, at 0.5 µM): 10.3%
- inhibition ([12]; measured here: combination with cisplatin, at 5 µM): -12%
- inhibition ([13]; at 0.5 µM): -10.6% (inactive)
- inhibition ([13]; measured here: with BGB IC20, at 0.5 µM): -23%
- inhibition ([13]; measured here: with BGB IC20, at 5 µM): 17.7%
- inhibition ([13]; measured here: with cisplatin IC20, at 0.5 µM): -10.4%
- inhibition ([13]; measured here: with cisplatin IC20, at 5 µM): 11.5%
- inhibition ([13]; single agent, at 5 µM): 11%
- inhibition ([14]; at 0.5 µM): -22.8% (inactive)
- inhibition ([14]; measured here: combination with BGB at IC20, at 0.5 µM): -7.62%
- inhibition ([14]; measured here: combination with cisplatin at IC20, at 0.5 µM): 2.1%
- inhibition ([15]; at 0.5 µM): -9.81% (inactive)
- inhibition ([15]; measured here: combo with BGB at IC20, at 0.5 µM): -13.2%
- inhibition ([15]; measured here: combo with cisplatin at IC20, at 0.5 µM): -3.83%

SMILES: COc1cc2c(N3CCN(C(=O)Nc4ccc(OC(C)C)cc4)CC3)ncnc2cc1OCCCN1CCCCC1
- outcome [1]: inactive
- outcome [2]: inactive
- outcome [3]: inactive
- fold change [4, 19]: 0.882 (inactive) and 0.979 (inactive)
- fold change [4, 20]: 1.09 and 0.885
- cell count [4, 21]: 7400 and 5330
- cell count [4, 22]: 8380 and 5450
- SSMD [16]: 0.871
- cell count [16]: 7020
- plate-normalised HSF1 focus index [16]: 1.05 (inactive)
- z-score ([17]; MELAS cybrid survival, CellTiter-Glo 48 h, stronger effect = higher value): -0.531 (inactive)
- z-score ([17]; Rieske KO mouse fibroblast survival, CellTiter-Glo 72 h): 0.343
- viability ([18]; at 0.000305 µM, OCI-C5x cells, with rucaparib 10 µM, 100% = cells with rucaparib alone): 113% (inactive)
- viability ([18]; at 0.000305 µM, OCI-C5x cells, without rucaparib): 103% (inactive)
- viability ([18]; at 0.000305 µM, OCI-P5x cells, with rucaparib 20 µM, 100% = cells with rucaparib alone): 86.7% (active)
- viability ([18]; at 0.000305 µM, OCI-P5x cells, without rucaparib): 88.3% (active)
- viability ([18]; at 0.00122 µM, OCI-C5x cells, with rucaparib 10 µM, 100% = cells with rucaparib alone): 104% (inactive)
- viability ([18]; at 0.00122 µM, OCI-C5x cells, without rucaparib): 105% (inactive)
- viability ([18]; at 0.00122 µM, OCI-P5x cells, with rucaparib 20 µM, 100% = cells with rucaparib alone): 97% (active)
- viability ([18]; at 0.00122 µM, OCI-P5x cells, without rucaparib): 88.4% (active)
- viability ([18]; at 0.00488 µM, OCI-C5x cells, with rucaparib 10 µM, 100% = cells with rucaparib alone): 112% (inactive)
- viability ([18]; at 0.00488 µM, OCI-C5x cells, without rucaparib): 97.5% (active)
- viability ([18]; at 0.00488 µM, OCI-P5x cells, with rucaparib 20 µM, 100% = cells with rucaparib alone): 114% (inactive)
- viability ([18]; at 0.00488 µM, OCI-P5x cells, without rucaparib): 96.8% (active)
- viability ([18]; at 0.0195 µM, OCI-C5x cells, with rucaparib 10 µM, 100% = cells with rucaparib alone): 109% (inactive)
- viability ([18]; at 0.0195 µM, OCI-C5x cells, without rucaparib): 98.4% (active)
- viability ([18]; at 0.0195 µM, OCI-P5x cells, with rucaparib 20 µM, 100% = cells with rucaparib alone): 130% (inactive)
- viability ([18]; at 0.0195 µM, OCI-P5x cells, without rucaparib): 92.4% (active)
- viability ([18]; at 0.0781 µM, OCI-C5x cells, with rucaparib 10 µM, 100% = cells with rucaparib alone): 113% (inactive)
- viability ([18]; at 0.0781 µM, OCI-C5x cells, without rucaparib): 105% (inactive)
- viability ([18]; at 0.0781 µM, OCI-P5x cells, with rucaparib 20 µM, 100% = cells with rucaparib alone): 115% (inactive)
- viability ([18]; at 0.0781 µM, OCI-P5x cells, without rucaparib): 94.2% (active)
- viability ([18]; at 0.313 µM, OCI-C5x cells, with rucaparib 10 µM, 100% = cells with rucaparib alone): 119% (inactive)
- viability ([18]; at 0.313 µM, OCI-C5x cells, without rucaparib): 113% (inactive)
- viability ([18]; at 0.313 µM, OCI-P5x cells, with rucaparib 20 µM, 100% = cells with rucaparib alone): 146% (inactive)
- viability ([18]; at 0.313 µM, OCI-P5x cells, without rucaparib): 90.4% (active)
- viability ([18]; at 1.25 µM, OCI-C5x cells, with rucaparib 10 µM, 100% = cells with rucaparib alone): 123% (inactive)
- viability ([18]; at 1.25 µM, OCI-C5x cells, without rucaparib): 117% (inactive)
- viability ([18]; at 1.25 µM, OCI-P5x cells, with rucaparib 20 µM, 100% = cells with rucaparib alone): 105% (inactive)
- viability ([18]; at 1.25 µM, OCI-P5x cells, without rucaparib): 90% (active)
- viability ([18]; at 5 µM, OCI-C5x cells, with rucaparib 10 µM, 100% = cells with rucaparib alone): 158% (inactive)
- viability ([18]; at 5 µM, OCI-C5x cells, without rucaparib): 138% (inactive)
- viability ([18]; at 5 µM, OCI-P5x cells, with rucaparib 20 µM, 100% = cells with rucaparib alone): 115% (inactive)
- viability ([18]; at 5 µM, OCI-P5x cells, without rucaparib): 86.2% (active)
- remaining NAD [6]: 10 nM (inactive)
